High-throughput results as filed in PubChem.
PME-1 inh = PME-1 inhibitors via competitive probe labeling, primary screen, biochemical, fluorescence polarization, FP-Rh probe, HTS; Protein phosphatase methylesterase 1 (Homo sapiens), Q9Y570; inhibition, % at 5.9 µM; recombinant PME-1; 320,000 compounds, 0.53% hits;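 active = inhibition above the campaign mean of all compounds plus 3 SD, cut at about 26% in these data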;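 note: competitive labeling of PME-1 active site by serine hydrolase directed probe; inhibitors block probe labeling so polarization falls and inhibition rises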
PAD4 FP inh = human PAD4 inhibitors, primary screen, biochemical, fluorescence polarization, 1536-well format | Protein-arginine deiminase type-4 (Homo sapiens), Q9UM07 | recombinant PAD4, RCA probe fluorescence polarization | 330,000 compounds, 0.41% hits | inhibition, % at 6.36 µM;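 active = percent inhibition above a cutoff equal to the mean of all tested compounds plus 3 SD, cut at about 15% in these data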
GSTO1 counter = inhibitors of recombinant GSTO1, primary screen, counter-screen for RBBP9 inhibitor project, biochemical, fluorescence polarization; Glutathione S-transferase omega-1 (Homo sapiens), P78417; inhibition, % at 5.96 µM; AID 1974, 2009; 300,000 compounds, 1.1% hits; activity-based probe fluorescence polarization;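 active = inhibition above the campaign mean inhibition plus 3 SD, cut at about 35% in these data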
Target sequence (P78417 whole entry, looked up): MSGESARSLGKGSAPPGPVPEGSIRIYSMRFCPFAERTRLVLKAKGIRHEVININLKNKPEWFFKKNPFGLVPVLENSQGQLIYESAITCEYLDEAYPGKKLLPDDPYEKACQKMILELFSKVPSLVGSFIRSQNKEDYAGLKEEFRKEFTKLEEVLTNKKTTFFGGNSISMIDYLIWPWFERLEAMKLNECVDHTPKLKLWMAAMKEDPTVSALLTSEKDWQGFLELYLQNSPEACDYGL
Fam108B counter = mouse Fam108B serine hydrolase inhibitors, primary screen, counter-screen for RBBP9 inhibitor project, biochemical, fluorescence polarization; inhibition, % at 9.51 µM; recombinant Fam108B, FP-Rh probe fluorescence polarization; AID 1947, 2009; 300,000 compounds, 0.33% hits;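 active = inhibition above the screen mean inhibition plus 3 SD, computed separately per campaign, cut at about 18% in these data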;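 note: inhibitors lower polarization as less probe binds the enzyme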
LYPLA1 inh = LYPLA1 inhibitors, primary screen, counter-screen for PME1 inhibitor project, biochemical, fluorescence polarization, FP-Rh probe ABPP; recombinant LYPLA1; inhibition, % at 5.9 µM; AID 2174, 2009; 320,000 compounds, 0.16% hits; Acyl-protein thioesterase 1 (Homo sapiens), O75608;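 active = inhibition above the mean of all tested compounds plus 3 SD, set per campaign, cut at about 14% in these data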;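 note: inhibitors block serine hydrolase probe labeling of LYPLA1 so polarization falls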
Target sequence (O75608 whole entry, looked up): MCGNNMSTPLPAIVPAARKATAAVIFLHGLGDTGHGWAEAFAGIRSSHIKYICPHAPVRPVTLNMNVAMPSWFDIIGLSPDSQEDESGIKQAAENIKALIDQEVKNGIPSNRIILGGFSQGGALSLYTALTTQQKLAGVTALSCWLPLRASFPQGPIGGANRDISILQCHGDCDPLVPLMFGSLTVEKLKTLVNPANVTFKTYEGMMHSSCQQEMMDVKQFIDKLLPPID
LYPLA2 counter = LYPLA2 inhibitors, primary screen, counter-screen for PME1 inhibitor project, biochemical, fluorescence polarization, FP-Rh probe ABPP; recombinant LYPLA2; inhibition, % at 5.9 µM; 320,000 compounds, 0.38% hits; Acyl-protein thioesterase 2 (Homo sapiens), O95372;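 active = inhibition above the screen-wide mean plus 3 SD, limit set per campaign, cut at about 26% in these data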
Of the large screens only hits and unclear results are named; the others gave an inactive call. Hits are enriched below; roughly 1.8% of the tested compounds scored in any of these assays.

COc1cc(O)c2c(c1)OC(c1ccc(O)cc1)CC2=O (centres undefined)	none
COc1ccccc1-c1nc2c3ccccc3nc(=S)n2[nH]1	none
O=C(NN1C(=O)/C(=C/c2cc([N+](=O)[O-])ccc2O)SC1=S)c1ccccc1O	GSTO1 counter 67.4
CCCOc1cc(N(CC)CC)ccc1/C=C(/C#N)c1nc2ccc(C)cc2[nH]1	none
CC(C)CC(=O)NC(c1ccccc1Cl)c1c(O)ccc2ccccc12 (centres undefined)	PME-1 inh 46.9
O=C(Cc1cccs1)N(CC1CCCO1)C1(C(=O)NC2CCCC2)CCCCC1 (centres undefined)	none
C/C(=N\NC(=O)CSCc1ccccc1Cl)c1cc(O)ccc1O	GSTO1 counter 40
CCOC(=O)C1CCCN(C(=O)C2CCN(S(=O)(=O)c3ccc4ccccc4c3)CC2)C1 (centres undefined)	none
O=C(Nc1ccc(S(=O)(=O)Nc2nccs2)cc1)C1=NN(c2ccccc2)C(=O)CC1	none
CC1CCC(NC(=O)CCS(=O)(=O)c2ccc3c(c2)NC(=O)CS3)CC1 (centres undefined)	none
O=C(Oc1ccc(-c2cnc3ccccc3n2)cc1)c1cc([N+](=O)[O-])ccc1Cl	none
Cc1cccc(C)c1NC(=O)COC(=O)c1cccc2c1C(=O)c1ccccc1C2=O	PME-1 inh 71
O=c1[nH]c2ccc(S(=O)(=O)N3CCN(Cc4ccccc4)CC3)cc2[nH]c1=O	GSTO1 counter 34.9
COc1cc(C(=S)N2CCN(c3ccccc3Cl)CC2)cc(O)c1O	GSTO1 counter 37.0
COC(=O)c1c(NC(=O)CN2CCN(c3ccccc3Cl)CC2)sc(C)c1C	GSTO1 counter 36.6
O=C1NN(c2ccccc2)C(=O)/C1=C/c1coc2ccccc2c1=O	none
CC(C)N(CC(=O)Nc1ccc(Cl)cc1C(F)(F)F)C(=O)CCl	GSTO1 counter 66
COC(=O)Cc1c(O)ccn(CCc2ccc(OC)c(OC)c2)c1=O	none
CCOc1cc(N(CC)CC)ccc1/C=C(/C#N)c1nc2ccccc2[nH]1	PME-1 inh 29.9
CCOc1ccccc1NC(=O)c1cc(S(=O)(=O)NCc2ccco2)ccc1F	GSTO1 counter 35
CC(C)CC(NC(=O)C(COCc1ccccc1)NC(=O)OC(C)(C)C)C(=O)NN (centres undefined)	none
Cc1onc(NC(=O)NC(=O)c2c(Cl)cccc2Cl)c1Br	PME-1 inh 26
O=C(CCCCn1c(=O)[nH]c2ccccc2c1=O)NCCC1=CCCCC1	none
O=C(COC(=O)c1ccc(S(=O)(=O)Nc2ccccc2)cc1)NCc1ccco1	none
O=C(CCNC(=O)c1ccco1)Nc1nc(-c2ccccc2)cs1	none (no result: PME-1 inh, GSTO1 counter, Fam108B counter, LYPLA1 inh, LYPLA2 counter)
COc1ccc(Nc2nc(-c3cc4cccc(OC)c4oc3=O)cs2)cc1	none
CCN(CC)S(=O)(=O)c1ccc(NC(=O)c2ccc(N3CCCC3=O)cc2)cc1	none (no result: PME-1 inh, GSTO1 counter, Fam108B counter, LYPLA1 inh, LYPLA2 counter)
CCN1/C(=C/C=C/c2oc3ccc4ccccc4c3[n+]2CC)Oc2ccc3ccccc3c21	Fam108B counter 118, LYPLA1 inh 58
Oc1ccc(Nc2nc(-c3ccc4ccccc4c3)cs2)cc1	none
O=C(Nc1ncccn1)c1ccc([N+](=O)[O-])cc1Cl	none
CC(OC(=O)Cc1c[nH]c2ccccc12)C(=O)c1ccccc1 (centres undefined)	none (no result: GSTO1 counter, Fam108B counter)
NNc1nc2cc3c(cc2s1)OCCO3	PME-1 inh 39.2
O=C(COC(=O)c1cccnc1)c1ccc(Cl)c(Cl)c1	GSTO1 counter 36.1
COc1ccc(/C=C2\SC(=S)N(CCC(=O)Nc3cccc(O)c3)C2=O)cc1OC	none
CC(C)(C)c1ccc(OCC(=O)NNC(=S)NC(=O)c2ccccc2[N+](=O)[O-])c(Br)c1	LYPLA2 counter 26.7
Cc1cc(NC(=O)CN2CCN(C/C=C/c3ccccc3)CC2)c([N+](=O)[O-])cc1C	none
O=C(CSc1nnc2ccccn12)c1ccc(Cl)cc1	GSTO1 counter 36
